Screening results deposited in PubChem by National Center for Advancing Translational Sciences (NCATS).
Shown are actives, neighbours in structure and some others; about 2.8% of the full set was active somewhere.
MBNL1 CUG block: MBNL1-poly(CUG) RNA binding inhibition; 280,000 compounds, 0.036% hits; Q9NR56; TR-FRET MBNL1-His/biotin-(CUG)12 binding, 665/545 ratio; Potency, µM (series often up to 57.5 µM), for the others: at the top dose activity change, negative = inhibition, most hits filed as inhibitors; active = well fitted inhibition curve with a large enough effect in the signal ratio, with a control signal flat, not every such curve was filed as active; inconclusive = small, poorly fitted or top-dose-only effect, or effect the other way, or a change in a side signal; inactive = no such curve, though single readings can be large or run the other way; the % refers to the signal ratio; note: potency is the fitted concentration of half-maximal effect; % is set by controls: 0 for no effect and ±100 for the full control effect
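TR-FRET readout: Ex 340 nm, 665/545 nm emission ratio, normalized to buffer-only (basal) and MBNL1-(CUG)12 controls. Complex of MBNL1-His with Biotin-(CUG)12, compounds 92 nM–58 uM, incubated 60 min at room temperature.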
PTHR1 ag: PTHR1 (human) receptor agonism | Q03431 | HEK293 GP2 PTHR1 cells, GloSensor cAMP luminescence, 1 h | Potency, µM (titrated, usually from 115 µM), inactives show at the highest dose activation, usual class: activators | 410,000 compounds, 0.075% hits | AID 743266; note: potency is the fitted concentration of half-maximal effect; nearly all actives have a fitted effect of over 55% in size
Target sequence (Q03431 whole entry, looked up): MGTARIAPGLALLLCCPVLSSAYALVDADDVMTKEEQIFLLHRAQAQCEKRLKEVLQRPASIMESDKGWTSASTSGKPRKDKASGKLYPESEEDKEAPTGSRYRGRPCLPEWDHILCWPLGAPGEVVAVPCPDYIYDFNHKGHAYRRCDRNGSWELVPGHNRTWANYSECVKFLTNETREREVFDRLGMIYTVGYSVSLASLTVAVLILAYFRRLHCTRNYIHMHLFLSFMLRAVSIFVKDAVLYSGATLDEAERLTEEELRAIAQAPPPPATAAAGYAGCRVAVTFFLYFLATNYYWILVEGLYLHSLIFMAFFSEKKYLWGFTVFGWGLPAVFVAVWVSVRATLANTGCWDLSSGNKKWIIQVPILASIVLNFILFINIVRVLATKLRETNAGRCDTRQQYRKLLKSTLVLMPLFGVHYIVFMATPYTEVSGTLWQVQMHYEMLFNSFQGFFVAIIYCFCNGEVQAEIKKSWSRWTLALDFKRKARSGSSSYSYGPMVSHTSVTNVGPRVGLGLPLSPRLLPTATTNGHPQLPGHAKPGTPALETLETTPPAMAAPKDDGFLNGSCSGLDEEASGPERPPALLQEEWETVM
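HEK-293-derived GP2 cells expressing PTHR1 and a GloSensor cAMP reporter, 3,000/well, plated overnight, given luciferin plus IBMX (each 0.5 mM as added) for 1 h at 37 °C, then compound for 1 h at 37 °C. Luminescence was read after 15 min at room temperature.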
D3 ag: activates the human D3 dopamine receptor | max activation, % | D3R DiscoveRx beta-arrestin cells, luminescence, 90 min | 410,000 compounds, 0.58% hits; in the data active = max activation above about 30%; note: 0% is about no effect
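Cells at 1500/well, incubated overnight, then treated with pinned compounds (dopamine as control) for 90 min at 37 degrees C. DiscoveRx reagent added for 30 - 60 minutes at room temperature; luminescence read.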
CBFb-RUNX1 inh: inhibitors of human CBF-beta and RUNX1 interaction. AlphaScreen CBFb-His/RUNX1-biotin binding, biochemical. AID 1477. Potency, µM (highest dose often 59.8 µM), inactives show top-dose activity, negative = inhibition, hits mostly inhibitors. 230,000 tested, under 10 active. Q01196+Q13951; note: % of control where 0% means no effect
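Proteins preincubated together for 20 min at RT before compound addition; 15 min later, nickel and streptavidin beads were added and left 90 min prior to AlphaScreen measurement.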
a7 integrin act: activates integrin-mediated alleviation for muscular dystrophy | alpha7betagal myoblasts, beta-gal FDG fluorescence, 48 h | Potency, µM (titrated, usually from 38.3 µM), without a hit: top-dose activation, most hits filed as activators | 350,000 compounds, 0.064% hits;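 note: potency is the fitted concentration of half-maximal effect; 100% = response of the positive control SU9516; nearly all actives have a fitted effect of over 60% in size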
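Alpha7betagal+/- myoblasts (passage 13) were plated 16-24 hr, then exposed to compounds (1:260 dilution of DMSO stock) for 48 hours at 37C. After MPER lysis, β-galactosidase reporter activity was read as FDG fluorescence (ex 480/em 540) after 30 minutes.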
D3 antag: blocks the human D3 dopamine receptor. D3R cells, DiscoveRx beta-arrestin luminescence, antagonist mode; stronger effect = lower value. P35462. max response, negative = inhibition, %. 360,000 compounds, 2.5% hits; in the data active = max response below about -50%; inconclusive = no clear call, values can overlap the other calls; note: % is set by controls: 0 for no effect and ±100 for the full control effect
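Cells plated overnight at 1500 cells/well, then exposed to library compounds with dopamine controls for 90 minutes at 37 degrees C. DiscoveRx reagent added for 30–60 minutes at room temperature; luminescence read, quantitative HTS format.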
Numbers without * were called inactive; i = inactive; u = inconclusive; x = no result shown; [ ] = dose if it differs, or a comment. Unless noted, calls come from the whole dose curve; as a rule, active = well fitted curve in the direction sought with a large enough effect; inconclusive = small, poorly fitted or top-dose-only effect, or another doubt; inactive = no such curve, though single readings can be large; an effect the other way counts as inactive or inconclusive.

SMILES	MBNL1 CUG block	PTHR1 ag	D3 ag	CBFb-RUNX1 inh	a7 integrin act	D3 antag
O=c1[nH]c2ccccc2n1C1CCN(C(c2cc3ccccc3o2)c2nnnn2-c2ccc3c(c2)OCCO3)CC1 (stereo unspecified)	x	-82%	43*	x	x	83
C=CCn1c(O)c(C(C)=NCCN2CCCCC2)c(=O)[nH]c1=O	-12%	i	-6	-3%	-19%[7.66 µM]	-65*
C=C1C(=O)O[C@@H]2C[C@@H](C)[C@@H]3C4OC4C(=O)[C@@]3(C)[C@@H](O)[C@H]12 (stereo partly specified)	-7%	-30%	-22	2%	-40%	-91*
O=C(NCCN1CCC2(CC1)C(=O)NCN2c1cccc(F)c1)c1ccc2ccccc2c1	x	-9%	-11	x	x	-89*
O=C(CCN1CCOCC1)Nc1ccc(Br)cc1C(=O)c1ccccc1	u	u	-5	x	-2%	0
COC(=O)C1=C(c2ccc(F)cc2F)C[C@@H]2CC[C@H]1N2C(=O)NCC1CC1	x	-5%	9	x	21%	1
O=C(Cc1ccccc1)N1CCN(Cc2ccccc2Cl)CC1	1%	-4%	-1	x	11%	-14
CCCCN1CCC(O)(c2ccccc2)C(C(=O)c2ccccc2)C1 (stereo unspecified)	0%	-1%[57.5 µM]	-10	1%	-33%	-65*
c1ccc(C(OCCN2CCN(c3ncccn3)CC2)c2ccccc2)cc1	x	-14%	-12	x	22%	-116*
CCC1(c2ccc(-c3ccccc3)cc2)C(=O)NC(=O)NC1=O	-7%	i	-1	x	0%	3
COc1ccc(S(=O)(=O)NCCc2sc3nc(-c4ccc(C)cc4)nn3c2C)cc1F	x	-56%	7	x	x	x
CCOc1ccc(CCNC(=O)c2cc3c(-c4cccc(OC)c4)nn(C)c3s2)cc1OCC	x	-45%	16	x	x	x
C[C@@H]([C@@H](O)c1ccccc1)N(C)C(=O)Cc1ccccc1	x	i	-3	x	18%	6
CN[C@@H](C)Cc1ccccc1	x	x	1	x	x	x
CC(=O)N1CCC(N2CCCC(C(=O)c3cccc(Cl)c3)C2)CC1 (stereo unspecified)	-3%	i	129*	4%	0%	-12
CCC1(c2ccccc2)C(=O)NC(=O)NC1=O	x	i	-7	6%	x	-116*
c1ccc2[nH]c(CCNC3CCCCC3)nc2c1	9%	i	-4	4%	-6%	-53*
O=C1c2ccccc2C(=O)N1SC1CCCCC1	7%	i	1	1%	-63%	-92*
C[C@@H]1O[C@@H](O[C@@H]2C=C3CC[C@@H]4[C@H](CC[C@]5(C)[C@@H](c6ccc(=O)oc6)CC[C@]45O)[C@@]3(C)CC2)[C@H](O)[C@H](O)[C@H]1O	x	x	3	x	x	x
c1cc2ccc3cccc4ccc(c1)c2c34	x	x	9	21%[21.7 µM]	x	x
Cc1cccc(NC(=O)c2ncn3c2C(=O)NC[C@@H]3C)c1	x	-19%	1	x	1%	28
COc1cc2c(cc1OC)C(C1c3cc4c(cc3CCN1C)OCO4)OC2=O (stereo unspecified)	-3%	6%	-6	x	1%	-11
COc1ccccc1N1CCN(Cc2ccc(Br)s2)CC1	-6%	-30%[57.5 µM]	-6	12%	-24%	-69*
Oc1c(Br)c(Br)c(Br)c(Br)c1Br	x	-39%	-85	-6%[21.7 µM]	x	-55*
COC(=O)C1=C(c2cccc(OCc3ccccc3)c2)C[C@@H]2CC[C@H]1N2C(=O)NCc1ccc(Cl)cc1	x	-35%	2	x	28%	-52*
SMILES	MBNL1 CUG block	PTHR1 ag	D3 ag	CBFb-RUNX1 inh	a7 integrin act	D3 antag
c1ccc2c(CCNC3CCCCC3)c[nH]c2c1	-6%	i	-4	6%	-8%	-22
CCc1ccc(CNC(=O)C2CCN(C(=O)c3ccc(-n4c(C)cc5ccccc54)s3)CC2)cc1	x	-20%	4	x	x	x
CN(C)CCSC1c2ccccc2CSc2ccccc21 (stereo unspecified)	x	19%	-19	x	-1%	-102*
COc1ccc(CCN(C)Cc2ccc(F)cc2F)cc1OC	-6%	-14%[57.5 µM]	-28	-1%	-18%	-77*
CNP(=O)(Oc1ccccc1)OC12CC3CC(CC(C3)C1)C2 (stereo unspecified)	-1%	i	-2	0%	10µM*	-5
CN(CCc1ccc(Cl)c(Cl)c1)[C@H]1CCCC[C@H]1N1CCCC1	x	x	x	7%[21.7 µM]	x	x
CCN1CCN(c2cn[nH]c(=O)c2Cl)CC1	-11%	i	-22	0%	-3%	-75*
C=C1C(=O)OC2CC(C)C3C=CC(=O)C3(C)C(O)C12 (stereo unspecified)	x	-98%	-26	x	-52%	-75*
COC(=O)CC1Oc2ccc(C)cc2-n2cc(-c3ccc(F)cc3)nc21 (stereo unspecified)	x	-38%	-11	x	x	x
NC1CCc2cc(O)c(O)cc2C1 (stereo unspecified)	x	-17%	141*	-13%	x	59
COc1ccc2c(c1OC)CN1CCc3cc4c(cc3[C@H]1C2)OCO4	x	-28%	-65	-8%[21.7 µM]	-13%	-113*
CN1C(=O)c2ccccc2Sc2ccc(NC(=O)c3ccc(C(F)(F)F)cc3)cc21	x	-28%	-22	x	x	x
CC(C)CCNC(=O)c1c(N)n(Cc2ccc3c(c2)OCO3)c2nc3ccccc3nc12	-2%	-5%	35*	-6%	-31%	22
COc1ccc(C(CNC(=O)Cc2ccc(Cl)c(Cl)c2)N(C)C)cc1 (stereo unspecified)	-10%	i	-13	20%	17%	-2
COc1cccc(O)c1CN1CCCC(C(=O)c2sccc2C)C1 (stereo unspecified)	-12%	-33%	-16	4%	-37%	u
COc1ccc(CN2CCN(Cc3ccccc3F)CC2)cc1	-6%	-71%	-38	x	-16%	-73*
Cc1ncc(CO)c2c1Oc1nc(-c3ccccc3Cl)nc(SCc3ccccc3F)c1C2	x	-51%	6	x	x	x
COc1ccc(C(=O)N2CCN(c3nc4c(OC)cccc4s3)CC2)cc1OC	x	-36%	0	x	x	x
COc1ccc(C(=O)C2CCCN(Cc3ccc(F)cc3F)C2)cc1F (stereo unspecified)	-1%	-30%	-11	x	-2%	-29
CC(=O)Oc1ccc2c3c1O[C@H]1[C@@H](OC(C)=O)C=C[C@H]4[C@@H](C2)N(C)CC[C@@]341	x	x	3	x	x	x
COC(=O)C1=C(c2cc3ccccc3s2)C[C@@H]2CC[C@H]1N2C(=O)N1CCCCC1	x	-3%	-21	x	-9%	-54*
COc1ccccc1NC(=O)c1cc[n+](C)cc1	u	-5%	2	x	14%	13
CC(=O)O[C@H]1C(=O)[C@@]2(C)C([C@H](OC(=O)c3ccccc3)[C@]3(O)C[C@H](OC(=O)[C@H](O)[C@@H](NC(=O)Cc4ccccc4)c4ccccc4)C(C)=C1C3(C)C)[C@]1(OC(C)=O)CO[C@@H]1C[C@@H]2O (stereo partly specified)	7%	-28%	-9	x	-55%	-50*
